GAA850 FXN act = frataxin GAA850 promoter activation | HEK293 lucGAA850 FXN promoter luciferase reporter, 24 h; percent of 10 µM SAHA response | activation, % at 6 µM | 360,000 tested, 0.56% active | AID 540364;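 active means activation above the average of all compounds screened plus 3 SD, cutoff fixed separately per campaign, cut at about 7.5% in these data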;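 further: 0% = DMSO wells and 100% = 10 µM SAHA wells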
hgDAF-12 ag = hgDAF-12 agonism, primary luciferase screen; HEK293 GAL4-hgDAF12 UAS-luciferase reporter, agonist luminescence; normalized to butyrate control; activation, % at 6.8 µM; 370,000 tested, 1.8% active; AID 687014;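 active means activation above a cutoff set at the mean of all screened compounds plus 3 SD, cut at about 10% in these data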;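 further: 0% = DMSO wells and 100% = sodium butyrate wells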
ssDAF12 agonist = activates DAF-12 receptor from parasite S. stercoralis. HEK293 ssDAF-12/GRIP1 lit1-tk-luc reporter, luminescence; % of 3 µM dafachronic acid response. activation, % at 6.8 µM. 370,000 tested, 1% active;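 active means activation above the mean over all tested compounds plus 3 SD, cut at about 0.9% in these data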;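 further: 0% = DMSO-only wells and 100% = 3 µM delta7-dafachronic acid wells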
DAX1 inh-1 = blocks DAX1 repression of SF-1 activated StAR promoter. HEK293T StAR-luciferase reporter, SF-1/DAX-1 repression relief. inhibition, % at 6.8 µM. 370,000 tested, 1.1% active. AID 652010;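 active means inhibition above the mean over all tested compounds plus 3 SD, cut at about 3.6% in these data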;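 further: 0% = DAX-1 cells with DMSO and 100% = cells lacking DAX-1 with DMSO; higher inhibition means more luminescence from relief of DAX-1 repression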
hcDAF12 agonist = activates DAF-12 receptor from parasite H. contortus; HEK293 hcDAF-12 lit1-tk-luc reporter, luminescence; 0% DMSO, 100% Δ7-dafachronic acid; activation, % at 6.8 µM; 370,000 tested, 1.4% active; AID 652067;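 active means activation above the mean of all tested compounds plus 3 SD, cut at about 5.5% in these data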;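 further: 100% = response to 3 µM Δ7-dafachronic acid high control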
DAX1 inh-2 = NR0B1 (DAX1) inhibition | AID 504766 | 340,000 tested, 0.99% active | P51843 | HEK293 Gal4-DAX1 luciferase reporter, luminescence | inhibition, % at 6.75 µM;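 active means inhibition above the mean over all tested compounds plus 3 SD, cut at about 4.2% in these data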;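 further: 0% = DAX1-transfected cells with DMSO and 100% = empty-vector control cells with DMSO; inhibition shows as a rise in luminescence from relieved DAX1 repression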
Target sequence (P51843 207-470 limits assumed): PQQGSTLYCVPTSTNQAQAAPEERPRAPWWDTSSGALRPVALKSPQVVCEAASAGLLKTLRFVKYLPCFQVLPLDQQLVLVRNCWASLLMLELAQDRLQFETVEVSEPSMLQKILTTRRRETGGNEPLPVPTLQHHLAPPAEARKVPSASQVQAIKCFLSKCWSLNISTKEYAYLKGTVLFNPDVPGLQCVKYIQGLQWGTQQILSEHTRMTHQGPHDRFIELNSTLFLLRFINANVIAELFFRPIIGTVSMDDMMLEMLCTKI
* hit, by the source's call; x = not tested or not shown. Compounds with a hit are over-represented: about 4.5% of the library has one in this group of screens.

SMILES	GAA850 FXN act	hgDAF-12 ag	ssDAF12 agonist	DAX1 inh-1	hcDAF12 agonist	DAX1 inh-2
N#CC1=C(SCC(=O)c2ccccc2)NC2=C(C(=O)CCC2)C1c1ccco1 (stereo unspecified)	1.1	12.6*	-0.6	-1.4	2.3	-0.3
O=C1c2ccccc2C(c2nnnn2-c2ccc3c(c2)OCCO3)N1CCCn1ccnc1 (stereo unspecified)	x	0.8	-0.3	3.9*	1.1	x
Cn1nc(-c2ccc(Cl)cc2)c2cc(C(=O)N3CCN(C(=O)c4ccco4)CC3)sc21	0.5	-0.6	-0.8	0.3	1.8	1.7
COc1ccc(Nc2cc(C)nc3nc(C)nn23)cc1Cl	-0.8	-2.1	-0.9	-0.7	-0.5	4.6*
O=C(COc1ccccc1)NC1=NCCS1	1.5	0.9	-0.7	-0.4	1.6	1.5
COC(=O)[C@]12C[C@H](CC(=O)NCc3ccccc3)C(=O)N(CCc3ccc(OC)c(OC)c3)C1=C[C@H](COCc1ccccc1)O[C@@H]2C	x	1.2	-1.8	-0.8	-3.6	x
CCCCCC[C@@H](CCCc1ccccc1OC)CN(CCCC)S(C)(=O)=O	x	1.8	-1.6	-0.3	-1.3	x
Cc1ccc(CN2CCC(Oc3cccc(C(=O)NCc4cccnc4)c3)CC2)o1	-0.1	-1.6	-0.9	-2.9	-1.4	-0.4
CC(=O)c1c(C)[nH]c(C(=O)NCCc2ccc(Cl)cc2)c1C	1.6	3.2	-1.9	-0.6	-0.7	-0.1
O=C(O)c1ccc2c(c1)-c1cc(C(=O)O)ccc1S2(=O)=O	-0.5	0.7	-1.3	-0.6	1.2	0.8
Brc1ccc(-c2csc(-c3c[nH]c4ccccc34)n2)cc1	0.9	7.0	-0.1	1.4	4.0	1.7
CC(C)CN1C(=O)C[C@]2(C(=O)N(C)c3ccc(NC(=O)c4cc(F)ccc4F)cc32)C1c1ccccc1 (stereo partly specified)	x	1.0	-1.2	-1.1	3.5	x
COc1ccc(C(=O)N/N=C(\C)CC(=O)Nc2ccccn2)cc1OC	2.6	-0.8	-1.2	0.1	1.0	0.1
COc1ccccc1C(=O)COC(=O)c1ccc(-n2cnnn2)cc1	0.0	2.5	-1.3	-1.3	-1.8	-0.8
Cc1cc(/C=C2\C(=N)N3N=CSC3=NC2=O)c(C)n1Cc1ccccc1	3.7	6.7	0.4	2.2	3.3	5.4*
COc1ccc(Nc2nc(N)nc(CSC(=S)N3CCN(C)CC3)n2)cc1	2.6	3.5	5.4*	-0.6	-0.3	1.9
O=C(Nc1ccc2cn[nH]c2c1)c1ccc(Cl)c(S(=O)(=O)N2CCOCC2)c1	3.8	5.5	-0.4	1.1	6.5*	1.9
COC(=O)[C@]12C[C@H](CC(=O)NCc3cccs3)C(=O)N(Cc3cccc4ccccc34)C1=C[C@H](COCc1ccccc1)O[C@@H]2C	x	0.3	-0.6	-1.0	0.9	x
COC(=O)c1scc(C)c1N/N=C(\C)c1ccc(F)cc1F	3.0	0.5	-0.4	0.0	5.8*	-0.1
O=c1[nH]c2ccccc2nc1/C=C(\O)C1CC1	0.1	1.0	-0.7	-0.5	-2.0	-0.1
O=C(NCc1ccccc1)c1ccc(F)c(F)c1	3.5	-0.6	-1.1	-0.4	-0.1	0.2
Cc1sc2ccccc2c1CNC[C@H]1O[C@@H](n2cnc(C(N)=O)n2)[C@H](O)[C@@H]1O	2.0	-2.8	1.0*	1.5	-0.8	0.5
COc1ccc(C(=O)C=Cc2ccc3c(c2)OCO3)cc1OC	2.2	2.4	-1.5	0.2	0.3	0.1
COc1ccccc1NC(=O)C/C(C)=N/NC(=O)COc1c(Br)cc(Br)cc1OC	1.8	0.9	-1.7	4.2*	-0.5	2.9
CS(=O)(=O)c1ccc2nc(NC(=O)c3ccc(S(=O)(=O)NCC4CCCO4)cc3)sc2c1 (stereo unspecified)	0.3	2.2	-2.3	-2.0	-1.4	5.4*
SMILES	GAA850 FXN act	hgDAF-12 ag	ssDAF12 agonist	DAX1 inh-1	hcDAF12 agonist	DAX1 inh-2
COc1ccc(Cc2nc3ccc(C(=O)NCc4cc(C)no4)cc3o2)cc1	3.8	7.7	-0.8	3.7*	1.6	0.7
c1nc(NCC2CCCOC2)c2cc(-c3ccc4c(c3)OCO4)ccc2n1 (stereo unspecified)	x	2.0	-0.5	x	2.9	x
CC(=O)N1N=C(c2ccc(C)cc2)OC1c1ccc(C(C)C)cc1 (stereo unspecified)	6.5	4.5	-0.7	1.0	1.5	4.5*
CS(=O)(=O)c1ccc2nc(NC(=O)Nc3cccc(Cl)c3)sc2c1	-8.7	8.0	-1.9	0.5	-2.8	-2.8
COc1ccc(C(=O)N/N=C(\C)CC(=O)Nc2ccc(N(C)C)cc2)c(OC)c1	1.9	1.8	-0.7	-0.3	-1.1	4.7*
COC(=O)[C@]12C[C@H](CC(=O)N3CCOCC3)C(=O)N(Cc3cccc4ccccc34)C1=C[C@H](C(C)(C)C)O[C@@H]2C	x	1.0	-1.0	-0.5	-1.9	x
CC(C)c1ccc(OCC(=O)NC2=NCCS2)cc1	1.6	7.5	0.3	3.7*	4.6	0.8
O=C(CN(Cc1ccccc1)C(=O)c1csnn1)NCc1ccc2c(c1)OCO2	0.6	2.8	0.8	-0.4	5.8*	-0.6
CCN1CCN(c2ccc(S(=O)(=O)N3CCCCC3)cc2NC(=O)/C=C/c2ccc(OC)c(OC)c2)CC1	-0.9	-0.8	-0.9	1.6	-0.4	1.0
Cc1ccc(-c2cc3c(nn2)-c2ccccc2C3=O)cc1	-9.6	9.8	0.1	0.8	6.3*	-7.0
CCc1cc2c(=O)c(-c3ccc4c(c3)OCCO4)coc2cc1OC(=O)c1ccco1	-0.5	11.4*	-1.0	3.1	3.3	1.0
COC(=O)[C@]12C[C@H](CC(=O)NCC34CC5CC(CC(C5)C3)C4)C(=O)N(CCc3ccc(OC)c(OC)c3)C1=C[C@H](C1CCCC1)O[C@@H]2C	x	-4.8	-0.7	-1.7	-2.2	x
COC1CCN(C(=O)C2CCC(=O)N(C3CCCCCC3)C2)CC1 (stereo unspecified)	2.0	5.0	0.0	0.7	6.3*	0.6
Nc1ccc2c(c1Cl)C(=O)c1ccc(N)c(Cl)c1C2=O	8.4*	3.3	1.1*	0.4	2.5	2.3
O=C(N1CCC(n2nc(-c3ccccc3)oc2=O)CC1)C1(c2ccccc2)CCCC1	x	-2.0	0.3	x	0.2	x
COc1ccc(NC(=O)Nc2ccc3c(c2)C(=O)N([C@H](C)CO)C[C@H](C)[C@@H](CN(C)S(=O)(=O)c2ccc(OC)cc2)O3)cc1	0.8	-0.6	-0.8	0.0	-0.8	6.4*
CCOC(=O)c1c(C)[nH]c(N=Nc2ccccc2)c1C	5.4	9.4	-1.4	0.4	0.4	2.5
COc1ccc(/C=N/NC(=O)c2c(C)nnn2-c2nonc2N)cc1OC	0.2	0.2	-1.4	-0.2	0.0	5.8*
CCOC(OCC)c1cn(Cc2ccc(C(=O)c3ccccc3)cc2)nn1	-0.6	1.1	-1.4	-0.7	-1.2	-1.1
COc1ccc2c(c1)CCC1C2=NN(/C(C)=C\C(C)=O)C1c1ccc(F)cc1 (stereo unspecified)	4.3	8.5	-0.3	0.2	6.0*	-0.8
Cc1ccc(OCc2nnc(N)s2)cc1	0.7	10.6*	-1.0	1.1	1.8	-0.6
COc1ccc(S(=O)(=O)N2CCCCC2)cc1NC(=O)c1[nH]c(C)c(C(C)=O)c1C	1.1	1.3	0.9*	-1.0	6.2*	4.5*
CC(=O)N[C@@H]1C[C@@H]2O[C@@H](CO)CC[C@@H]2O[C@@H]1CCc1ccc(C#CC2(O)CCCC2)cc1	x	-0.5	-1.8	-0.8	-2.4	x
O=C(Cn1ncc(Cl)c(Cl)c1=O)c1ccc(Cl)cc1	-10.1	-1.4	-0.3	-0.7	0.1	-0.7
